# From PubChem BioAssay
# HCMV antiviral – human cytomegalovirus inhibition; HFF cells, HCMV-luciferase reporter, 72 h; stronger effect = lower value; activity change, negative = inhibition, % at 57.5 µM; 410,000 compounds, 4.5% hits; AID 1259415; in the data active = activity change below about -60%; inconclusive = no clear call, values can overlap the other calls; inactive = above about -39%
#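 Human foreskin fibroblasts infected with luciferase-reporter HCMV at MOI 1 PFU/cell, compounds at two doses. Luciferase measured 72 h post infection; normalized to buffer-only basal and Salinomycin (10uM) controls.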
# LASV entry inh – blocks Lassa virus binding to or entry into cells; Lassa virus pseudotype entry inhibition, cell reporter; 300,000 compounds, 1.2% hits; Potency, µM (series often up to 37.9 µM), hits mostly inhibitors; AID 540256; calls by dose curve; tested in HEK293 cells; also: nearly all actives have a fitted effect of over 50% in size
# HCV inhibitor – HCV inhibition; AID 651820; Potency, µM (series often up to 41.8 µM), hits mostly inhibitors; 340,000 compounds, 3.4% hits; Huh7.5.1 HCVcc-Cre infection, luciferase reporter, 44 h; active = well fitted inhibition curve with a large enough effect; inconclusive = small, poorly fitted or top-dose-only effect, or another doubt; inactive = no such curve, though single readings can be large or run the other way
#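 Luciferase read-out (15 sec integration) after a 15 min room-temperature substrate step quantifies HCVcc-Cre infection. Cells, 1,000 per well, had compound added 4 h post-plating, then virus at ~0.5 moi, and were cultured 44 h.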
# Marburg entry inh – inhibitors of Marburg virus binding or cell entry; AID 540276; Marburg virus pseudotyped entry inhibition, cell reporter; Potency, µM (titrated, usually from 37.8 µM), most hits filed as inhibitors; 300,000 compounds, 1.8% hits; calls by dose curve; tested in HEK293 cells
# FMDV inh – foot and mouth disease virus antiviral activity; 410,000 compounds, 1.2% hits; AID 1159524; Potency, µM (highest dose often 57.9 µM), usual class: inhibitors; FMDV antiviral cell-based qHTS; calls by dose curve; tested in HEK293T cells; also: read-out not given here; nearly all actives have a fitted effect of over 45% in size
# A number is an active result; . = inactive; ? = inconclusive; / = no result given; ! = repeats disagree. Shown are actives, neighbours in structure and some others; about 7.9% of the full set was active somewhere.
SMILES,HCMV antiviral,LASV entry inh,HCV inhibitor,Marburg entry inh,FMDV inh
CC(C)COc1ccc(C(=O)Nc2scc(-c3ccc(Cl)cc3Cl)c2C(N)=O)cc1,?,.,12.6µM,?,?
CCC(=O)N1CCc2cc(S(=O)(=O)NCCC(=O)Nc3ccc(OC)c(Cl)c3)ccc21,.,.,/,.,.
O=S(=O)(c1ccccc1F)N1CCC(Oc2ccc(-n3cnnn3)cc2)CC1,-62,?,.,.,.
CC1(C(=O)NCc2ccccc2)CCC(=O)N1CCCn1ccnc1 (stereo not drawn),-99.1,/,/,/,.
O=C(CSc1nc2ccccc2[nH]1)Nc1ccccc1N1CCOCC1,.,.,.,8.9µM,?
CCOC(=O)C1(CCc2ccccc2)CCN(Cc2c(O)cccc2OC)CC1,.,?,?,?,32µM
CC1(C)N=C(SCC(=O)Nc2ccc(Cl)cc2Cl)C(c2ccccc2)=N1,.,.,?,.,?
CCN(CC)CCN(Cc1cc2ccc(C)cc2[nH]c1=O)C(=S)Nc1ccccc1C(=O)OC,.,?,?,2µM,.
COc1cccc(-c2cc3c(Nc4ccc(OC)cc4C)nccc3n2C)c1,.,/,/,/,/
CSc1ccc(C(=O)C2CCCN(Cc3cccn3-c3cccnc3)C2)cc1 (stereo not drawn),.,?,14.1µM,?,?
CC(C)Cn1c(N)c(C(=O)COC(=O)/C=C/c2ccccc2)c(=O)n(C)c1=O,-76,?,7.1µM,10µM,16µM
COCCn1c(C)cc(C2=NNC(=Nc3ccccc3)SC2)c1C,.,?,?,.,.
O=C(Nc1ccc(Nc2ccccc2)cc1)c1ccc(F)cc1,.,/,10µM,/,.
OC[C@@H](O)C(O)[C@H](O)CO,/,/,/,/,.
COc1cc(C(=O)Nc2nc(-c3ccc(Cl)cc3)c(C)s2)ccc1OCC(=O)Nc1ccc(F)cc1,.,10µM,?,?,28µM
O=C(NC1CCCCC1)N1CCN(C(c2ccccc2)c2ccccc2)CC1,.,13µM,?,?,/
COc1ccc(NC(=O)c2ccc(-c3csc(C)n3)cc2)cc1,?,?,7.1µM,?,.
O=C(Cc1ccccc1)Nc1cccc([N+](=O)[O-])c1,?,.,.,.,.
COCC(C)NC(=O)c1cc2cccc([N+](=O)[O-])c2[nH]1 (stereo not drawn),.,.,.,.,.
CN(Cc1ccccn1)C(=O)C1CCC(=O)N(CCc2ccc(Cl)cc2)C1 (stereo not drawn),.,/,.,/,.
COc1ccc(/C(C)=N/Nc2ccc(C(=O)O)cc2)c(OC)c1,.,?,.,?,.
Cc1cc(NC(=O)c2ccccc2F)nc2c1c(=O)oc1ccccc12,.,.,.,?,.
CC(C)(C)SCCNC(=O)c1ccccc1,.,?,.,.,.
c1cc(Nc2ncnc3sccc23)cc(-c2nnc3n2CCCCC3)c1,.,.,10µM,.,.
COc1cc(CNCc2ccc(SC)cc2)cc(OC)c1,.,.,?,?,?
SMILES,HCMV antiviral,LASV entry inh,HCV inhibitor,Marburg entry inh,FMDV inh
CCC1CCCCN1C(=O)CSc1nc2c([nH]c3ccccc32)c(=O)n1-c1cccc(OC)c1 (stereo not drawn),-90.9,?,/,/,.
CCCCOC(=O)Nc1ccc(N2CCOCC2)cc1,.,.,.,?,.
NC(C(=O)O)C(O)c1ccc(O)c(O)c1 (stereo not drawn),/,?,/,1.25µM,/
CCCc1cc(=O)n2c(C(=O)Nc3ccc(OCC)cc3)c(C(=O)Nc3ccc(C)cc3)sc2n1,-84,?,/,.,.
COc1cccc(N=Nc2ccc3ccccc3c2O)c1,.,/,.,/,.
COc1c(-c2coc3cc4c(cc3c2=O)CC(O)C(C)(C)O4)ccc2c1C=CC(C)(C)O2 (stereo not drawn),/,/,/,/,2.24µM
Cc1cc(C)nc(S/C=C/C(=O)c2ccccc2F)n1,.,?,?,?,8.9µM
CCOC(=O)CSC1=C(C#N)[C@H](c2ccc(OC)cc2)C2=C(CC(C)(C)CC2=O)N1,/,/,/,.,/
CCN(CC)C(=O)c1sc2c(c1C)c(=O)n(CCc1ccccc1)c(=O)n2Cc1cccc(Cl)c1,?,6.31µM,/,/,?
Cc1ccccc1CN1c2ccccc2-c2nc(SCC(=O)c3ccccc3)ncc2S1(=O)=O,.,.,/,/,.
O=C(Nc1ccc(S(=O)(=O)N2CCCC2)cc1)c1ccc(F)cc1,.,.,.,.,.
Cc1ccc(S(=O)(=O)Nc2cc(Cl)c(O)c3ncccc23)cc1,-98,?,?,?,.
COc1ccc(COc2cc(-c3cccc(OC)c3)nc3ccc(NC(=O)c4ccc(OC)cc4)cc23)cc1,-81,?,7.1µM,?,?
COc1ccc2c(c1)[C@@]1(OCCC=C[C@@H]1C)C(=O)N2Cc1ccc(Br)cc1,/,/,/,.,/
OCc1ccccc1O,/,/,/,/,.
Cc1nc(-c2ccc(NC(=O)/C=C\C(=O)O)cc2)cs1,-81,.,.,.,.
Cc1ccc(N2C(=O)NC(=O)/C(=C\C=C\c3ccco3)C2=O)cc1C,-102.5,?,?,?,?
Cc1ccc(C(=O)N/C(=C/c2ccc(-c3cc(C(F)(F)F)ccc3Cl)o2)C(=O)NCc2cccnc2)cc1,.,?,?,?,.
Cc1ncc2c(c1CNC(=O)c1ccccc1F)CCN(C(=O)c1ccccc1-n1cccn1)C2,/,/,/,/,.
O=C(Cn1c2ccccc2c(=O)c2ccccc21)N/N=C/c1cc([N+](=O)[O-])ccc1N1CCCCCC1,-73,.,2.5µM,?,.
Cc1cc2cc(C)c3nnc(SCC(=O)N4CCN(C(=O)c5ccco5)CC4)n3c2cc1C,-73,.,.,.,/
Cc1nc(-c2ccc(NC(=O)c3ccco3)cc2)cs1,-84,/,.,/,11µM
C=CCN(C(=O)CCC(=O)Nc1cc(C)on1)C(C(=O)NC1CCCC1)c1ccc(OC)cc1OC (stereo not drawn),.,.,.,.,.
COc1ccc(CN2C(=O)C(Cc3ccccc3)Nc3ncnc(N4CCN(c5ccccc5)CC4)c32)cc1 (stereo not drawn),?,/,3.2µM,/,.
COc1ccc(-c2noc(N3CCC(C(=O)N4CCN(c5ccccc5OC)CC4)CC3)n2)cc1,-77,?,/,/,.
SMILES,HCMV antiviral,LASV entry inh,HCV inhibitor,Marburg entry inh,FMDV inh
CC(=O)Nc1ccc(CN(C)c2c(C)nc3ccc(C(=O)N4CCN(C(C)=O)CC4)cn23)cc1,.,/,/,/,.
CCOc1ccc(NC(=O)CSc2cn(CC(=O)N3CCCCCC3)c3ccccc23)cc1,.,.,/,/,.
CCCc1cc(=O)[nH]c(SCC(=O)CSc2nc(CCC)cc(=O)[nH]2)n1,.,.,.,.,.
COc1ccc(CN(C)C(=O)c2cccc(NC(=O)CC3SC(N4CCCCC4)=NC3=O)c2)c(OC)c1 (stereo not drawn),-76.6,7.08µM,8.91µM,10µM,20µM
CC(=O)c1ccc(NC(=O)CSc2n[nH]c(-c3cccnc3)n2)cc1,.,.,.,?,.
NC(=O)c1ccc(NC(=O)c2ccc(COc3ccccc3Br)cc2)cc1,.,.,.,.,.
COc1ccc(NC(=O)/C=C/c2cc(Br)ccc2OC)cc1,.,.,?,.,.
